KDM5B inh – KDM5B demethylase inhibition | AID 1347165 | KDM5B demethylase, FDH-coupled NADH fluorescence (FDH is formaldehyde dehydrogenase) | 220,000 compounds, 2.6% hits | Potency, µM (doses to about 57.7 µM), most hits filed as inhibitors | Q9UGL1; active means well fitted inhibition curve with a large enough effect; further: 0% is about no effect; nearly all actives have a fitted effect of over 70% in size
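Coupled FDH/NAD⁺ fluorescence readout. KDM5BΔAP 200 nM final; compound titration, 10 min RT preincubation; substrate mix 12.5 µM H3K4me3, 25 µM 2-OG, 50 µM Fe(II), 100 µM ascorbate, 0.25 mM NAD⁺, 0.25 U/mL FDH; ΔRFU over 30 min.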
An asterisk follows results filed as active; i = inactive. This is one part of a sample in which hits are shown more often than they occur. Potency means the concentration at half of the fitted maximal effect.

SMILES	KDM5B inh
O=C(COC(=O)COc1ccc(C2SCCCS2)cc1)Nc1ccc(F)c(F)c1	i
CN(C)/C=C/C=C1C(=O)CC(C)(C)CC1=O	i
O=C(Cc1cccc(Cl)c1)NC1CC(=O)N(Cc2ccc(F)cc2)C1 (centres undefined)	i
O=C(CCNc1c(-c2cccc(F)c2)nc2cnccn12)NCc1ccc(Cl)cc1	28µM*
CCCCCCCCS(=O)(=O)CCSCCO	i
Cc1ccc(NC(=S)NNC(=O)C(c2ccccc2)c2ccccc2)c(C)c1	i
CO[C@H]1C(=O)N(C(C)C)[C@H]1C1CCN(C(=O)NC2CCCCC2)CC1	i
O=C(CN1C(=O)COc2ccc(S(=O)(=O)N3CCOCC3)cc21)N1CCCCC1	i
CCOc1ccccc1CN1CCNC(=O)C1CC(=O)NCc1ccccn1 (centres undefined)	i
COc1ccc(N2CCN(c3cc(C4CC(N)C4)nc(N)n3)CC2(C)C)cc1 (centres undefined)	i
Cc1ccc(NC(=O)c2cc3n(n2)CC(c2ccc4c(c2)OCO4)OC3)cc1 (centres undefined)	32µM*
COc1ccc2[nH]c(C)c(C(=O)CN3CCCC(C)C3)c2c1 (centres undefined)	i
CCN1CCN(S(=O)(=O)c2ccc(Cl)c(C(=O)N3CCN(c4ccccn4)CC3)c2)CC1	i
O=C1c2cnc(-c3cccc(O)c3)nc2OCCN1Cc1ccc(F)cc1F	i
COC[C@@H]1[C@H](NC(=O)CN2CCN(c3cccc(C)c3)CC2)[C@@H]2CCO[C@H]12	i
Clc1cccc(CSc2nc(CN3CCOCC3)nc3ccccc23)c1	i
CCOC(=O)N1CCC(N[C@@H]2CC[C@@H]2NC(=O)c2cnc3cccnn23)CC1	32µM*
NC1CCC(n2cc(C(=O)NC3CCCN(c4ncccn4)C3)nn2)CC1 (centres undefined)	25µM*
O=C(c1cc(Br)cn2ccnc12)N1CCCC1	35µM*
Cn1cc(-c2ccc(O)c(F)c2)c2nc(COc3ccc(Cl)cc3)cn2c1=O	20µM*
COCCN1CC(CO)C2(CCN(C(=O)Cc3cccnc3)CC2)C1 (centres undefined)	i
Cc1cc(C)c(C(=O)COC(=O)c2ccc(N3CCCC3=O)cc2)c(C)c1	i
CCNC(=O)C(C)Sc1ncc(-c2ccc(F)cc2)o1 (centres undefined)	i
CN1CCN(CCNC(=O)c2sc3ncccc3c2-n2cccc2)CC1	i
Cc1ccc(CNC2CCCc3c2cnn3Cc2ccccc2)s1 (centres undefined)	i
SMILES	KDM5B inh
Cc1cccc(CN2CCCC3(CCN(c4cc(C)nc(N)n4)C3)C2=O)c1 (centres undefined)	i
CC(C)CCNC(=O)C(=O)NC1CCCCC1	i
Cc1cc(C(=O)NCC(C)C)c2c(C3CCNCC3)noc2n1	i
Cc1cc(-n2nnnc2N2CCN(C(=O)Nc3ccc(C)c(F)c3)CC2)ccc1F	i
O=C1c2cnc(-c3ccccc3OCc3ccccc3)nc2OCCN1CC1CC1	32µM*
Cc1ccc(Nc2cc(C(=O)N3CCOCC3)c3ccccc3n2)cc1	i
O=C(c1cc(-c2cccs2)[nH]n1)N1CCc2c(nc3cc(-c4ccccc4)[nH]n3c2=O)C1	32µM*
O=S(=O)(c1cccs1)N1CCOc2ccc(COCc3cccc(F)c3)cc2C1	i
COC(=O)CNC(=O)c1cc(-c2ccc(Cl)cc2Cl)c2cccn2n1	i
Cc1sc2ncnc(N3CCC(C(=O)Nc4cccc(S(=O)(=O)N5CCCC5)c4)CC3)c2c1C	i
COc1ccc(C(=O)N[C@H]2CC[C@]3(C)CCC([C@H](C)C(=O)N(C)Cc4cccnc4)[C@H](O)[C@H]3[C@@H]2C)cc1 (some centres undefined)	i
CCC(CC)C(=O)NC[C@H]1O[C@@H](CC(=O)N2CCN(c3ccccn3)CC2)[C@H](O)[C@@H]1O	32µM*
Cc1ccc(CN(c2ccc(C(=O)NCc3ccccc3C)cc2)S(C)(=O)=O)cc1	i
Cc1ccc(/C=N/NC(=O)c2cccc(Br)c2)s1	i
CN(Cc1ccc(C(=O)NC2CC2)cc1)S(=O)(=O)c1ccc2c(c1)CCCC2	i
CCOc1ccc(Nc2cc(C(=O)N3CCOCC3)c3ccccc3n2)cc1	i
Cc1ccc(C(=O)NCc2cccnc2N(C)C2CCCCC2)cn1	i
COc1ncccc1-c1cc(-c2cccnc2)c2cncn2c1	35µM*
Cc1cccc(CN2CCNc3cnc(OCc4cccnc4)cc3C2)c1	18µM*
Cc1nc(-c2ccncc2)nc(NCCNc2ncccc2C(F)(F)F)c1Cl	i
CCc1ccc(C(C(=O)NC2CCCCC2)N(C(=O)c2cnccn2)c2cccs2)cc1 (centres undefined)	i
C=CC[N+]1(CC#Cc2ccc(C#CC[N+]3(CC=C)CCOCC3)cc2)CCOCC1	i
CC(=O)Oc1cccc2cc(-c3nc(-c4ccc(F)cc4)no3)c(=O)oc12	i
Nc1nc(Nc2ccc(F)cc2)nc(-c2cc3ccccc3o2)n1	i
O=C(O)CCC(=O)N[C@H]1CCN2C(=O)c3ccc(Cl)cc3NC(=O)[C@H]12	i
SMILES	KDM5B inh
Cc1cccc2nc(CSc3ccc4ccccc4n3)cc(=O)n12	i
Cc1ccccc1-c1cn(C)c(=O)n2cc(COc3ccc(Cl)cc3)nc12	i
CNC(=O)[C@@H]1CN(Cc2ccccc2)C[C@H]1c1n[nH]c(C)n1	i
CCOc1ccc(C(=O)NC2CCN(c3cc(-c4cccs4)[nH]n3)CC2)cc1OCC	i
COc1cccc(CN2CCC3(CC2)CN(c2ncccn2)CC3CO)n1 (centres undefined)	22µM*
C(#CCN1CCN(CC#CCOC(c2ccccc2)c2ccccc2)CC1)COC(c1ccccc1)c1ccccc1	i
CC(C)(C)OC(=O)N1CC(c2ccccc2)C1	i
COC(=O)c1ccccc1OCc1ccccc1	i
CCn1c(C2CCCN(C(=O)c3ccco3)C2)nn(C)c1=O (centres undefined)	i
CS(=O)(=O)c1ccc(CN2CCC[C@H]2c2nc(-c3ccnc(N4CCC(C(N)=O)CC4)c3)no2)cc1	28µM*
O=C(NCc1ccc(Cl)cc1)c1ccn2nccc2c1	35µM*
CN1C[C@@H](NC(=O)CC(C)(C)CC(=O)O)C[C@H]1c1nc(-c2ccccc2)no1	i
O=C(COc1ccc(-n2cnnn2)cc1)Nc1cccc(S(=O)(=O)N2CCOCC2)c1	i
Cc1nc(-c2cccc(Cl)c2)n(Cc2cc(=O)n3ccccc3n2)c(=O)c1CCO	32µM*
O=C(c1ccc(C(F)(F)F)cc1)N1CCC2(CC1)CC(c1cccc(C(F)(F)F)c1)=NO2	i
COc1ccc(C(=O)N2CCC3(CC2)NC(=O)N(c2ccccc2)N3)cc1F	i
COc1ccc(CN2CCC3(CC2)CNC(=O)c2ccccc2O3)cc1	i
COc1cc(CN2CCC3(CC2)CN(c2ccncn2)CC3CO)ccc1F (centres undefined)	i
COC(=O)C1=CNC=C(C(=O)OC)C1c1cccc(Cl)c1	i
CCOC(=O)CSc1nc2c(c(=O)[nH]c(=O)n2C)n1C(C)C	i
CN1CCOC[C@H]2CCN(C(=O)c3cccc4[nH]ccc34)C[C@H]21	25µM*
CN(C)c1ncc(C(=O)NCc2ccc(Cl)cc2)cn1	i
Cc1ccc2[nH]cc(C=O)c2c1	i
N#Cc1ccc(OCc2cccc(C(F)(F)F)c2)cc1	i
O=C(NCc1nnc2cc(-c3nc(C4CC4)no3)ccn12)c1ccc(F)cc1	i
CC(Cc1nc2ccccc2s1)(C(=O)O)c1ccccc1 (centres undefined)	i
CC1(C)CC(=O)C2=C(C1)OC(N)=C(C#N)C2c1ccco1 (centres undefined)	i
CCC(Oc1ccccc1)C(=O)Nc1nn2c(-c3ccc(OC)c(OC)c3)nnc2s1 (centres undefined)	i
COc1ccc(NC(=O)N2CCc3c(c4ccccc4n3C)C2)cc1	25µM*
Cc1cc(/C=C/C(=O)c2ccc(O)cc2)cc(C)c1O	i
